Test [1] is described as follows: inhibitors of TNFa-induced NFkB p65 translocation, primary screen, imaging, HUVEC, MLSMR starter and 10KST1 sets (AID 438;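 active means inhibition above 20% together with a positive visual image hit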;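 further: compound added about 3h40 before a 20 min TNFalpha stimulation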;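 on inhibition: signal is the nuclear over cytoplasmic p65 intensity ratio per well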). The note with it: HUVEC TNFa-induced p65 nuclear translocation; cell count: measured here: nuclei count (cytotoxicity indicator), at 2.08 µM; inhibition: at 2 µM, stronger effect = higher value, 0% TNFa-plus-vehicle, 100% no-TNFa wells.
A short description of test [2]: reduction of polyQ htt aggregates in cells – imaging, exon1htt(103Q)mCFP cells, high-content imaging, primary screen (AID 483;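 active means visual image review flags a hit and inhibition of aggregation exceeds 20%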;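 further: compound exposure lasted 3 days before fixation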;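 on nuclei count: percent of the per-plate median nuclei count of sample wells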). The conditions noted are these: exon1htt(103Q)mCFP cell line, aggregate imaging, at 2 µM; inhibition of aggregation: stronger effect = higher value; nuclei count: measured here: cell count, toxicity.
Test [3] is described as follows: endothelial E-selectin expression blockers – imaging, HUVEC, immunofluorescence, MLSMR starter and 10KST1 sets, primary screen (AID 487;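 active means visually confirmed hit in the image check and inhibition above 20%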;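 on inhibition: signal is fraction of cell area covered by stained E-selectin grains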;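 on nuclei count: 100% = median nuclei count of all wells on the same plate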). The conditions noted are these: HUVEC TNFalpha-induced E-selectin immunofluorescence imaging, at 2 µM; inhibition: stronger effect = higher value; nuclei count: measured here: cell number, toxicity.
Test [4] in a line: Primary imaging screen for DUSP6 inhibitors that restore phospho-Erk in transfected HeLa cells, chemical complementation (AID 609;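 active means compounds giving at least 50% inhibition in the cell-based MKP-3 phosphatase rescue imaging test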;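 on inhibition: phospho-Erk level distribution per well compared with pooled transfected vehicle control wells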). The conditions noted are these: HeLa MKP-3 transfected, phospho-Erk imaging KS statistic, at 10 µM, cells stimulated with TPA for 15 min.
The target of test [5] is Dual specificity protein phosphatase 6 (Homo sapiens) (UniProt Q16828). Described as above. The conditions noted are these: HeLa MKP-3 transfected, phospho-Erk imaging KS statistic; at 10 µM; stronger effect = higher value; cells stimulated with TPA for 15 min.
Sequence of Dual specificity protein phosphatase 6 (Homo sapiens) (Q16828 whole entry, looked up): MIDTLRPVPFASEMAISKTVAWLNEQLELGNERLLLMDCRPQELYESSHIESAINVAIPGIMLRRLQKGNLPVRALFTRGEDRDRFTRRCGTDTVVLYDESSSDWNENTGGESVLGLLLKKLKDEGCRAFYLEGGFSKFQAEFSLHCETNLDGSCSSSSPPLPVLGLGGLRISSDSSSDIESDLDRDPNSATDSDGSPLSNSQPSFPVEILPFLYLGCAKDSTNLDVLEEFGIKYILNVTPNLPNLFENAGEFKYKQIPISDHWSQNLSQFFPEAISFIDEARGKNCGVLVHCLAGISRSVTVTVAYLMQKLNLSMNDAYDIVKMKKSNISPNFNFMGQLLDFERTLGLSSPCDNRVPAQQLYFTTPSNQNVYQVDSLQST
The target in test [6] is Voltage-gated potassium channel subunit beta-2 (Rattus norvegicus) (UniProt P62483). Description: inhibitors of rat Kvbeta2 reductase activity – biochemical, NADPH fluorescence, primary screen (AID 622;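 active means fluorescence slope higher than the sample average by over 3 SD, cut at about -0.22 in these data, passing the limit was not always enough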;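 further: slope of raw intensity against log time taken from 70 to 1610 s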). The conditions noted are these: recombinant KvBeta, 4-cyanobenzaldehyde reduction, at 10 µM, stronger effect = higher value.
Sequence of Voltage-gated potassium channel subunit beta-2 (Rattus norvegicus) (P62483 whole entry, looked up): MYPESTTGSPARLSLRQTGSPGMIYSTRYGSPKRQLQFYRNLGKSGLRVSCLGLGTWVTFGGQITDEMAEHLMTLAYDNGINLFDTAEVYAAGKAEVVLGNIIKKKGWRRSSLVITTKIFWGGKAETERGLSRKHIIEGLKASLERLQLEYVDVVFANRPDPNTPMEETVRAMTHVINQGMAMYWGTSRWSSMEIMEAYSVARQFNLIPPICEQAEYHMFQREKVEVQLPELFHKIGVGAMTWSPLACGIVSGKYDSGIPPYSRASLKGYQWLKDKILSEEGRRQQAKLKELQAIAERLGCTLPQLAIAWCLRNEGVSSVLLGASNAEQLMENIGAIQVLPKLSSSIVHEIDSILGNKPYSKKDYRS
For test [7] the target is unchanged. Description: enhancers of rat Kvbeta2 NADPH turnover – biochemical, NADPH fluorescence, primary screen (AID 623;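 active means NADPH fluorescence slope more negative than the mean of all samples by about 3 SD, 99.7% confidence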;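 further: fluorescence intensity change per second fitted from 20 to 320 s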). The conditions noted are these: Recombinant KvBeta, NADPH fluorescence decrease slope, 10 min; at 10 µM; stronger effect = lower value.
Test [8] addresses Alpha-2C adrenergic receptor (Homo sapiens) (UniProt P18825). Description: compounds altering alpha2C-coupled GIRK flux – cell-based, HEK293 alpha2C/GIRK1/2, thallium flux, primary screen (AID 624;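 active means fluorescence slope after compound addition differing from the mean of all screened samples at 99.7% confidence, in either direction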;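 further: slope of fluorescence ratio to pre-addition baseline per second over 15 to 24 s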). The note with it: thallium flux BTC fluorescence, at 10 µM, actives lie on both sides.
Test [9] in a line: inhibitors of larval lipid processing in zebrafish, primary screen, whole organism, PED6 fluorescence, gall bladder and intestine (AID 686;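 active means a full or partial loss of lipid-probe fluorescence in the fish gall bladder, intestine or both, judged by eye; inactive means no fluorescence loss, or compound toxic to the fish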;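 further: larvae 5 to 7 days old with five fish per well; signal comes from phospholipase A2 cleavage of quenched PED6 carried via bile; overnight exposure to compound and PED6 before scoring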). The note with it: Zebrafish larvae PED6 lipid processing, fluorescence scoring; screened at 20 µM (by protocol).
The nature of test [10]: loss of swimming-algae plug formation – whole organism, Chlamydomonas reinhardtii, WT vs cilia-less mutant, absorbance, 96-well, primary screen (AID 463189).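 Further: 0% = wild type cc124 cells in DMSO and 100% = ciliumless bld1 mutant cells.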 The note with it: Chlamydomonas reinhardtii gravitaxis, OD600 absorbance, 2 days; at 10 µM; stronger effect = higher value.
Test [11] in a line: blockers of RIG-like receptor reporter activation – cell-based, Sendai virus stimulus, luciferase, 10K MLSCN set, TLR/RLR signaling modifier project, primary screen (AID 602276;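 active means inhibition at or above 50% at 10 µM; inactive means inhibition below 50%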;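 further: firefly luciferase from ISG56 promoter only with Renilla not read in this screen; 0% = Sendai virus plus DMSO and 100% = medium plus DMSO without virus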). The conditions noted are these: HEK293 RL24 IRF3 luciferase reporter, at 10 µM, stronger effect = higher value.
Test [12] in a line: TLR3 IRF3 reporter activation blockers – cell-based, poly I:C stimulus, luciferase, 10K MLSCN set, primary screen (AID 602277;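 active means inhibition of the reporter signal at or above 50%; inactive means inhibition below 50%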). The conditions noted are these: HEK293-TLR3 RL24 IRF3 luciferase reporter, at 10 µM, stronger effect = higher value.
Setting [13] is: measured here: cell density z-score.
[14] abbreviates: measured here: nuclear c-Myc green intensity z-score.
Setting [15] is: measured here: nuclear pErk red intensity z-score, stronger effect = higher value.

Where “and” joins values, the source holds several entries; their conditions need not be identical. Equal values may be shown once. Some structures have more than one record in an assay (separate samples or runs), and their calls can disagree. Calls of active or inactive are those of the source.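 How the source made its calls, unless noted: active means inhibition at or above 50% relative to wild type and mutant plate controls; inactive means inhibition below 50%.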

Sequence of Alpha-2C adrenergic receptor (Homo sapiens) (P18825 whole entry, looked up): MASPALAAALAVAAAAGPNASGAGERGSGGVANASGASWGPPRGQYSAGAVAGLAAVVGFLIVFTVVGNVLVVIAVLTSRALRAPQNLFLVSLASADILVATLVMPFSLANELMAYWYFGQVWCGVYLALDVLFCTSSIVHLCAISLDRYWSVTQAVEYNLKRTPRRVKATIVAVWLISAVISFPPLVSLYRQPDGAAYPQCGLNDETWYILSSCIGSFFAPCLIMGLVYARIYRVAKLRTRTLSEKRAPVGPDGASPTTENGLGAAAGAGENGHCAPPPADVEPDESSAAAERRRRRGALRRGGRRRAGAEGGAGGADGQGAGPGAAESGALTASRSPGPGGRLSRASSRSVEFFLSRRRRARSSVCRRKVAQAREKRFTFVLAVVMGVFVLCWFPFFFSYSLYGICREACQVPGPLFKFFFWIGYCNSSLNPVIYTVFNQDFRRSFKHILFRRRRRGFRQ

The term inhibition denotes the drop in the measured response relative to a control, in per cent. `CN(C)CCCN1c2ccccc2Sc2ccc(Cl)cc21`: in test [1], the cell count worked out at 556. Further, the inhibition in test [1] is 0% (inactive); in test [3] it was -64.8% (inactive); in test [5] it was -0.828% (inactive); in [10], 67.6% (active) and 162% (active); in test [11], 16.5% (inactive); in test [12], 40.1% (inactive). Further, the inhibition of aggregation in test [2] was 14.2% (inactive). Moreover, the nuclei count in test [2] is 101%; in test [3], 123%. Further, the z-score was 1.02 in test [4] (setting [13]), 0.553 in [4] (setting [14]) and -0.0543 in test [4] (setting [15]). Also, the fluorescence slope in test [6] was -0.472 (inactive). In addition, in [7], the NADPH fluorescence slope was -6e-05 (inactive). Besides, in test [8], the slope is 0.00356 (inactive). The result in test [9] was inactive.
Turning to `C#CCN(C)Cc1ccccc1`, the cell count in [1] is 613. Further, the inhibition in test [1] is -8.1% (inactive); in [3], -105% (inactive); in [5] it was 13.3% (inactive); in test [10], -8.12% (inactive) and 10.4% (inactive); in [11] it was 18.7% (inactive); in test [12], 42.3% (inactive). Also, the inhibition of aggregation in test [2] is 11.2% (inactive). The nuclei count in test [2] is 96.3%; in [3] it was 135%. Further, the z-score is 1.46 in test [4] (setting [13]), -0.921 in test [4] (setting [14]) and -1.15 in [4] (setting [15]). The fluorescence slope in test [6] is -0.461 (inactive). The NADPH fluorescence slope in [7] was -3.5e-05 (inactive). Besides, the slope in [8] was 0.00478 (inactive). Besides, the compound was called inactive in test [9].
Regarding `O=C(O)c1cccnc1Nc1cccc(C(F)(F)F)c1`, the cell count in test [1] was found to be 579. Besides, the inhibition in test [1] was -0.7% (inactive); in test [3], -109% (inactive); in [5], 3.59% (inactive); in [10] it was 0.869% (inactive) and -7.21% (inactive); in test [11], 17.3% (inactive); in test [12], 24.1% (inactive). Also, the inhibition of aggregation in test [2] is 7.2% (inactive). In addition, the nuclei count in test [2] was 55.6%; in [3] it was 125%. In addition, the z-score in test [4] (setting [13]) was -1.55; in [4] (setting [14]), -0.913; in test [4] (setting [15]), 0.921. Moreover, the fluorescence slope in test [6] was -0.507 (inactive). Further, the NADPH fluorescence slope in test [7] is -5.7e-05 (inactive). Further, in [8], the slope was 0.00519 (inactive). Also, the call in test [9] was inactive.
Regarding `CC(COc1ccccc1)NC(C)C(O)c1ccc(O)cc1` (stereo not given), the cell count in test [1] stood at 534. For the same compound, the inhibition in test [1] is -7.4% (inactive); in [3], -135% (inactive); in test [5], -12.3% (inactive); in [10], -3.83% (inactive); in [11], -5.16% (inactive); in [12], -30% (inactive). Moreover, in test [2], the inhibition of aggregation was -13.1% (inactive). The nuclei count in [2] amounted to 100%; in test [3], 121%. Further, the z-score in test [4] (setting [13]) was -1.06; in test [4] (setting [14]) it was -0.532; in test [4] (setting [15]) it was 0.827. Further, in test [6], the fluorescence slope was -0.54 (inactive). Moreover, in test [7], the NADPH fluorescence slope is 4.6e-06 (inactive). Also, the slope in [8] was 0.00639 (inactive). Besides, the compound was called inactive in test [9].
`O/N=C/c1ccc(OCC(O)COc2ccc(/C=N/O)cc2)cc1`: the cell count in test [1] was determined as 678. The inhibition is 3.9% (inactive) in [1]; -37.7% (inactive) in test [3]; -8.59% (inactive) in test [5]; 13.7% (inactive) in test [10]; -3.4% (inactive) in test [11]; -9.91% (inactive) in [12]. For the same compound, the inhibition of aggregation in test [2] is 8.1% (inactive). Besides, the nuclei count in test [2] stood at 104%; in test [3], 114%. The z-score in test [4] (setting [13]) is 0.736; in test [4] (setting [14]) it was -0.218; in [4] (setting [15]) it was -0.78. Besides, the fluorescence slope in [6] was -0.33 (inactive). For the same compound, the NADPH fluorescence slope in test [7] is -1e-05 (inactive). In addition, the slope in test [8] is 0.00891 (inactive). Besides, in [9], the compound was called inactive.
Consider `CCOC(=O)CCC(=O)O[C@H]1[C@H](O[C@@H]2[C@@H](C)[C@H](O[C@H]3C[C@@](C)(OC)[C@@H](O)[C@H](C)O3)[C@@H](C)C(=O)O[C@H](CC)[C@@](C)(O)[C@H](O)[C@@H](C)C(=O)[C@H](C)C[C@@]2(C)O)O[C@H](C)C[C@@H]1N(C)C`, for which the cell count in test [1] stood at 569. For the same compound, the inhibition in test [1] is -5.3% (inactive); in test [3], -62.2% (inactive); in test [5], -4.44% (inactive); in test [10], 64.6% (active); in [11] it was 20.3% (inactive); in test [12], 31.3% (inactive). Further, the inhibition of aggregation in test [2] is 0.8% (inactive). Further, the nuclei count in test [2] was found to be 105%; in test [3] it was 115%. Also, the z-score was -0.734 in test [4] (setting [13]), -0.933 in [4] (setting [14]) and 0.00972 in test [4] (setting [15]). In addition, in [6], the fluorescence slope is -0.495 (inactive). Besides, the NADPH fluorescence slope in [7] is -5.4e-05 (inactive). Moreover, the slope in test [8] is 0.0056 (inactive). In test [9], the compound was called inactive.
As for `COc1cccc(OC)c1C(=O)N1CCN(S(=O)(=O)c2ccc(C)cc2)CC1`, the cell count in [1] worked out at 565. The inhibition in test [1] is -7.5% (inactive); in test [3], -232% (inactive); in [5] it was 5.57% (inactive); in test [10], -1.26% (inactive); in test [11] it was 5.77% (inactive); in test [12], 18% (inactive). Further, the inhibition of aggregation in [2] is 12.9% (inactive). The nuclei count was found to be 104% in [2] and 135% in test [3]. Besides, the z-score is -0.228 in [4] (setting [13]), -1.25 in [4] (setting [14]) and 0.112 in test [4] (setting [15]). In test [6], the fluorescence slope was -0.382 (inactive). Moreover, the NADPH fluorescence slope in test [7] is 1.3e-06 (inactive). Besides, the slope in test [8] was 0.0062 (inactive). Also, the compound was classed as inactive in test [9].
Consider `Cc1cc(C)n(-c2nnc(C)n2/N=C/c2ccco2)n1`, for which the cell count in test [1] was 609. Also, the inhibition in test [1] is -8.3% (inactive); in test [3], -232% (inactive); in [5], 20.2% (inactive); in test [10] it was 17.4% (inactive); in test [11], 17.4% (inactive); in test [12] it was 24% (inactive). Moreover, the inhibition of aggregation in test [2] was -21.9% (inactive). In addition, the nuclei count came to 106% in test [2] and 159% in test [3]. The z-score was 1.68 in test [4] (setting [13]), -0.585 in test [4] (setting [14]) and 0.108 in test [4] (setting [15]). Further, the fluorescence slope in [6] is -0.501 (inactive). In addition, in test [7], the NADPH fluorescence slope is -5.1e-05 (inactive). The slope in [8] is 0.00494 (inactive). Also, in [9], the outcome was inactive.
`CCOC(=O)N1CCN(c2ncnc3c2[nH]c2ccc(OC)cc23)CC1`: the cell count in [1] came out at 520. In addition, the inhibition in test [1] is -6% (inactive); in [3], 6.4% (inactive); in test [5] it was 0.671% (inactive); in test [10], 8.03% (inactive); in test [11] it was -1.93% (inactive); in [12], -5.19% (inactive). Also, in test [2], the inhibition of aggregation was 2.6% (inactive). Also, the results for the nuclei count in test [2] and in test [3] were 109% and 100%, respectively. The z-score was 1.15 in test [4] (setting [13]), -0.635 in [4] (setting [14]) and 1.15 in test [4] (setting [15]). Also, in test [6], the fluorescence slope is -0.222 (inactive). In addition, the NADPH fluorescence slope in test [7] is -4.8e-05 (inactive). Moreover, the slope in [8] is 0.00434 (inactive). Moreover, the compound was called inactive in test [9].
In the case of `CN1CCN(CCCN2c3ccccc3Sc3ccc(Cl)cc32)CC1`, the cell count in [1] amounted to 625. Moreover, the inhibition in test [1] was -0.8% (inactive); in test [3], -67.5% (inactive); in [5], 30.1% (inactive); in [10], 96.7% (active) and 24.7% (inactive); in [11], 17.3% (inactive); in test [12] it was 22.7% (inactive). In [2], the inhibition of aggregation was 6.1% (inactive). For the same compound, the values for the nuclei count in test [2] and in test [3] were 98.7% and 115%, respectively. For the same compound, the z-score in test [4] (setting [13]) was determined as 0.0938; in test [4] (setting [14]), 1.34; in [4] (setting [15]) it was 0.8. In addition, the fluorescence slope in [6] is -0.449 (inactive). The NADPH fluorescence slope in [7] was 1.3e-05 (inactive). Also, the slope in test [8] is 0.00441 (inactive). Besides, the compound was called inactive in test [9].

(Values after PubChem BioAssay.)
